From PubChem
CSC inhib – blocks cancer stem cells | inhibition, % at 7.5 µM | cancer stem cell-like cells viability, luminescence | 300,000 compounds, 1.1% hits | AID 2717; in the data active = inhibition above about 75%; inconclusive = no clear call, values can overlap the other calls; tested in HMLE shEcad cells
Bfl-1 A1 inh – inhibitors of the anti-apoptotic protein A1, read as caspase activation; MEF A1-2A-BIM cells, Caspase-Glo 3/7 luminescence, 3 h; percent of clofoctol response, vehicle zero; caspase activation, % (concentration not given with the values); 330,000 compounds, 0.066% hits; AID 2462;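 active = over half of replicate activation scores above 10%, or exactly half above 10 with the replicate mean above 10; inconclusive = replicate mean below 10 yet half the replicates above 10; inactive = over half of replicates below 10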
aSyn 5UTR inh – 5' untranslated region of α-synuclein, MLPCN primary screen. inhibition, % (tested at 7.5 µM). alpha-synuclein 5'UTR reporter, inhibitor activity. 300,000 compounds, 0.82% hits; in the data active = inhibition above about 60%; inconclusive = no clear call, values can overlap the other calls;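 also: H4 neuroglioblastoma cells stably carrying SNCA 5'UTR luciferase fusion; 0% = DMSO wells and 100% = positive control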
Mdm2 MdmX PPI – inhibitors of human Mdm2/MdmX interaction; O15151+Q00987; inhibition, % at 8 µM; 330,000 compounds, 3% hits; AID 485346; SaOS-2 split-luciferase Mdm2/MdmX complementation, luminescence;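 active = inhibition of at least 50% at 8 µM in the primary screen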
Target sequence (O15151 whole entry, looked up): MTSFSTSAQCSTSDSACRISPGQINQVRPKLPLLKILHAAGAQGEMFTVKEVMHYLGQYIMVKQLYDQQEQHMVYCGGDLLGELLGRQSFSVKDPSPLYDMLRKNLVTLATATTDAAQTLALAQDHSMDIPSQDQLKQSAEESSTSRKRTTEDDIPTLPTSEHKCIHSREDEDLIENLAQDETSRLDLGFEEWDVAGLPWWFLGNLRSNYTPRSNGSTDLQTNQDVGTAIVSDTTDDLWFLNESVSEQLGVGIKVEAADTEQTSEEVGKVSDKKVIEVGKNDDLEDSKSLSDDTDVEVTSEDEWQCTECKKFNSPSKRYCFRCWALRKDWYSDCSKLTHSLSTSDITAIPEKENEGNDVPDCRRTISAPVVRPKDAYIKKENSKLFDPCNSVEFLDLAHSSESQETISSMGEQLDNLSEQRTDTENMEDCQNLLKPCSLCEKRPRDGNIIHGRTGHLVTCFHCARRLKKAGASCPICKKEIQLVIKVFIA
Target sequence (Q00987 whole entry, looked up): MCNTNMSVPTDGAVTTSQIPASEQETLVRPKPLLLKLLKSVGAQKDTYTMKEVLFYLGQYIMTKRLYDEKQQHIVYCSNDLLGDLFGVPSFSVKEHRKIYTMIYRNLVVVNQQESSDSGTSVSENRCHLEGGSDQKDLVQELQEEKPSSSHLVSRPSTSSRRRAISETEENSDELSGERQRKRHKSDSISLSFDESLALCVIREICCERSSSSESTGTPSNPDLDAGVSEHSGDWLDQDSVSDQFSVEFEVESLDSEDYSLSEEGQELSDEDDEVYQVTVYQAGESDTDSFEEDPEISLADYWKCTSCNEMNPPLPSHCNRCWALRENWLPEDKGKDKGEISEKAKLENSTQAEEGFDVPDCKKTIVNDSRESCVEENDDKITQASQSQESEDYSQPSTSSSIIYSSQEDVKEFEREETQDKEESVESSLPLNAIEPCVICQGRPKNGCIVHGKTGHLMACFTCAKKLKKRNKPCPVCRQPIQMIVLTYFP
Beta apoptosis – blocks beta cell apoptosis; AID 435005; INS-1E cytokine-induced death, ATP luminescence, 48 h; percent of positive-control rescue, neutral wells zero; 300,000 compounds, 0.8% hits; protection from apoptosis, % (concentration not given with the values);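 active = Every replicate reaches about 75%, or at least half do and their mean reaches it too, limit read from the data; inconclusive = At least half of replicates reach the limit but their mean does not; inactive = Under half of replicates reach the limit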;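 also: 0% = cytokine-treated negative control wells and 100% = positive control rescue; higher means more ATP so stronger rescue from cytokine killing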
Mdm2 MdmX conf – confirmation of human Mdm2/MdmX interaction inhibitors; shares compounds with Mdm2 MdmX PPI; Mdm2-MdmX binding, luminescent assay; inhibition, % at 8 µM; 10,000 compounds, 55% hits; AID 489028; in the data active = inhibition above about 40%
FLuc counter – inhibits full-length luciferase, flagging false Mdm2/MdmX hits. inhibition, % at 8 µM. shares compounds with Mdm2 MdmX PPI. SaOS-2 full-length luciferase counterscreen, luminescence. 6,200 compounds, 77% hits. AID 504607;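 active = mean inhibition at 8 µM reaching about 37%, which flags the compound as non-specific, limit read from the data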;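 also: p53-null SaOS-2 cells with luciferase driven by a doxycycline-inducible promoter; compound on cells about two nights before reading with doxycycline added after day one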
An asterisk follows results filed as active; ! = not active in a repeat. Sampled rows, rich in hits. Any-hit rate of the full collection: about 4.1%.

How did CCCC(=O)NC(c1ccco1)c1cc(Cl)c2cccnc2c1O (centres undefined) do in these assays?
CSC inhib: -2; Bfl-1 A1 inh: 0; aSyn 5UTR inh: 40; Mdm2 MdmX PPI: 65*; Beta apoptosis: 82*; Mdm2 MdmX conf: 46*; FLuc counter: 23

How did COc1ccc(C(=O)NCC(=O)Nc2ccc(-c3ccccc3)cc2)cc1 do in these assays?
CSC inhib: 9; Bfl-1 A1 inh: -1; aSyn 5UTR inh: 1; Mdm2 MdmX PPI: 51*; Beta apoptosis: 0; Mdm2 MdmX conf: 68*; FLuc counter: 62*

How did CC[n+]1c(/C=C2/C=C(C)CC(C)C2)sc2ccccc21 (centres undefined) do in these assays?
CSC inhib: 11; Bfl-1 A1 inh: -1; aSyn 5UTR inh: -41; Mdm2 MdmX PPI: 11; Beta apoptosis: 19

How did O=C(/C=C/c1ccc2c(c1)OCO2)Nc1nc2ccccc2s1 do in these assays?
CSC inhib: 67; Bfl-1 A1 inh: -4; aSyn 5UTR inh: -14; Mdm2 MdmX PPI: 48; Beta apoptosis: 58

Results for Cc1ccc(NC(=O)Nc2nnc(Cc3ccc([N+](=O)[O-])cc3)s2)cc1C ?
Bfl-1 A1 inh: 1; aSyn 5UTR inh: 21; Mdm2 MdmX PPI: 57*; Mdm2 MdmX conf: 36; FLuc counter: 39*

What do the screens show for `Cc1ccc(S(=O)(=O)N2CCOCC2)cc1C(=O)Nc1nc(-c2ccccn2)cs1`?
CSC inhib: 27; Bfl-1 A1 inh: -2; Mdm2 MdmX PPI: 76*; Beta apoptosis: 76*; Mdm2 MdmX conf: 65*; FLuc counter: 30

Results for Cc1c(C(=O)N/N=C/c2cccc(O)c2)nnn1-c1nonc1N ?
CSC inhib: -8; Bfl-1 A1 inh: 0; aSyn 5UTR inh: -16; Mdm2 MdmX PPI: -9; Beta apoptosis: -1

What do the screens show for `CCOc1ccc2[nH]c(=O)c(CN(CCN3CCCC3)C(=S)Nc3ccccc3OCC)cc2c1`?
CSC inhib: -15; Bfl-1 A1 inh: 0; aSyn 5UTR inh: -4; Mdm2 MdmX PPI: 100*; Beta apoptosis: -3; Mdm2 MdmX conf: 17

What do the screens show for `Cc1onc(-c2ccccc2)c1C(=O)OCC(=O)Nc1ccc2c(c1)OCO2`?
CSC inhib: 10; Bfl-1 A1 inh: 0; aSyn 5UTR inh: 8; Mdm2 MdmX PPI: 3; Beta apoptosis: -2

What do the screens show for `O=P(c1ccccc1)(c1ccccc1)c1nc(-c2ccccc2)oc1NCc1ccccc1`?
CSC inhib: -3; Bfl-1 A1 inh: -2; aSyn 5UTR inh: 8; Mdm2 MdmX PPI: 60*; Beta apoptosis: -4; Mdm2 MdmX conf: 5

How did CCCCCCN(C(=O)CCCCCN1C(=O)NC(c2ccc(C(C)(C)C)cc2)C(C(=O)OCc2ccccc2)=C1C)C(C(=O)NCCCC)c1ccc(OCC(=O)OC)c(C(=O)OC)c1 (centres undefined) do in these assays?
aSyn 5UTR inh: 2; Mdm2 MdmX PPI: 77*; Mdm2 MdmX conf: 5

What do the screens show for `CCSc1nsc(NC(=O)Nc2cccc(F)c2)n1`?
CSC inhib: 93*; Bfl-1 A1 inh: -3; aSyn 5UTR inh: 36; Mdm2 MdmX PPI: 94*; Mdm2 MdmX conf: 88*; FLuc counter: 26

What do the screens show for `N#Cc1nc(-c2ccc(F)cc2)oc1NCCCn1ccnc1`?
CSC inhib: -11; Bfl-1 A1 inh: 0; aSyn 5UTR inh: -90; Mdm2 MdmX PPI: 13; Beta apoptosis: 2

How did Cc1ccc(C(=O)n2c3ccccc3c3ccccc32)cc1 do in these assays?
CSC inhib: 68; Bfl-1 A1 inh: 0; aSyn 5UTR inh: 8; Mdm2 MdmX PPI: 51*; Beta apoptosis: 17; Mdm2 MdmX conf: 55*; FLuc counter: 53*

How did Cc1nnc(NCc2n[nH]c(=O)c3ccccc23)c2ccccc12 do in these assays?
CSC inhib: -5; Bfl-1 A1 inh: 0; aSyn 5UTR inh: 18; Mdm2 MdmX PPI: 75*; Beta apoptosis: 23; Mdm2 MdmX conf: 21

How did O=C(Nc1sc2c(c1C(=O)O)CCC2)c1ccco1 do in these assays?
CSC inhib: -4; Bfl-1 A1 inh: 0; aSyn 5UTR inh: -62; Mdm2 MdmX PPI: -19; Beta apoptosis: -1

Results for COc1ccccc1NC(=O)c1sc2ncn(CC(=O)Nc3ccccc3)c(=O)c2c1C ?
Bfl-1 A1 inh: 1; aSyn 5UTR inh: 11; Mdm2 MdmX PPI: 55*; Beta apoptosis: -1; Mdm2 MdmX conf: 5

What do the screens show for `CC(C)(CO)CNC(=O)CCc1nnc(-c2ccc(-c3ccccc3)cc2)o1`?
CSC inhib: -3; Bfl-1 A1 inh: 0; aSyn 5UTR inh: 38; Mdm2 MdmX PPI: 0

Results for CC[C@H](C)C(=O)O[C@H]1C[C@@H](C)C=C2C=C[C@H](C)[C@H](CC[C@@H]3C[C@@H](O)CC(=O)O3)[C@H]21 ?
CSC inhib: 24; Bfl-1 A1 inh: -1; aSyn 5UTR inh: 5; Mdm2 MdmX PPI: 53*!; Beta apoptosis: 4; Mdm2 MdmX conf: 33

How did CCn1c(=O)cc(SCC(=O)N(C)Cc2ccccc2)c2ccccc21 do in these assays?
CSC inhib: -7; Bfl-1 A1 inh: 1; aSyn 5UTR inh: 31; Mdm2 MdmX PPI: 51*; Beta apoptosis: 0; Mdm2 MdmX conf: 30

How did COc1ccc(/C=C/C(=O)c2cc(F)ccc2OC(=O)c2ccccc2C)cc1OC do in these assays?
CSC inhib: 49; Bfl-1 A1 inh: 0; aSyn 5UTR inh: 82*; Mdm2 MdmX PPI: 61*; Beta apoptosis: 50; Mdm2 MdmX conf: 66*; FLuc counter: 117*

Results for O=C(CNC(=O)c1cccc(Br)c1)N/N=C/c1cc(Br)cc(Br)c1O ?
CSC inhib: 7; Bfl-1 A1 inh: 0; aSyn 5UTR inh: 18; Mdm2 MdmX PPI: 32; Beta apoptosis: -9

Results for CCCCCCOC(=O)C[N+](C)(C)CCOC1CC2CCC1(C)C2(C)C (centres undefined) ?
CSC inhib: -6; Bfl-1 A1 inh: -1; aSyn 5UTR inh: 5; Mdm2 MdmX PPI: 67*; Beta apoptosis: 123*; Mdm2 MdmX conf: 74*; FLuc counter: 18

Results for Cn1c(=O)n(CCOc2ccccc2Cl)c2ccccc21 ?
CSC inhib: 11; Bfl-1 A1 inh: 0; aSyn 5UTR inh: -99; Mdm2 MdmX PPI: -2; Beta apoptosis: 2

How did CN(Cc1ccccc1)C(=O)COc1cccnc1[N+](=O)[O-] do in these assays?
CSC inhib: -10; Bfl-1 A1 inh: 0; aSyn 5UTR inh: 11; Mdm2 MdmX PPI: -9; Beta apoptosis: 4

What do the screens show for `CC(Sc1nnnn1C1CCCC1)C(=O)Nc1cccc(S(=O)(=O)N2CCOCC2)c1` (centres undefined)?
CSC inhib: -9; Bfl-1 A1 inh: 2; Mdm2 MdmX PPI: -38; Beta apoptosis: 2

What do the screens show for `O=C(NNC(=S)NC1CCCCC1)c1sc2ccccc2c1Cl`?
CSC inhib: 28; Bfl-1 A1 inh: -1; aSyn 5UTR inh: -6; Mdm2 MdmX PPI: 5; Beta apoptosis: 7
